The full ranking holds about 81,000 sequences; the median of “one-hybrid fitness for binding parS DNA” is about -0.17, and the highest 2% start at about 0.51. What follows is part of a selection rich in the highest values, with near analogues and random picks from the rest.

B1: Caulobacter ParB omega fusion; a variant is named by its letters at X, in order, B8GW30 (parent)
chain: MESVVVGEPGMSEGRRGLGRGLSALLGEVDAAPAQAPGEQLGGSREAPIEILQRNPDQPRRTFREEDLEDLSNSIREKGVLQPILVRPSPDTAGEYQIVAGERAWRAAQRAGLKTVPIMVRELDDLAVLEIGIIENVQRADLNVLEEALSYKVLMEKFERTQENIAQTIGKSXSHVANXMRLLXLPDEVQSYLVSGELTAXHARAIAAAADPVALAKQIIEGGLSVRETEALARKAPNLSAGKSKGGRPPRVKDTDTQALESDLSSVLGLDVSIDHRGSTGTLTITYATLEQLDDLCNRLTRGI

Variants of B1 are the subject of this experiment. Nature of the experiment: one-hybrid fitness for binding parS DNA (scaled: cognate 1, non-cognate 0); higher = stronger binding. The settings on record: with parS DNA site. An outline of the steps: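 Pre- and post-selection plasmids were Illumina-sequenced, three replicate libraries were pooled, and any variant with under 10 reads was removed. The libraries were Caulobacter ParB with four specificity codons randomised, selected in E. coli USO through a HIS3 reporter whose site is 19 bp from the promoter. Cells grew 48 hours at 37°C on M9 without histidine, with 0.1 mM IPTG and 5 mM 3-AT. Fitness is the log change in variant-to-wild-type read ratio, rescaled against cognate and non-cognate.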
On to RFFL, for which the “one-hybrid fitness for binding parS DNA” value is not above 0.2.
With AVTF the figure was not above 0.2.
In the case of CQAV it was not above 0.2; in that of NQES, not above 0.2; in that of RRDR, not above 0.2.
With RRCF the figure was not above 0.2; with DRYC, not above 0.2.
For NRYC, the “one-hybrid fitness for binding parS DNA” value is not above 0.2.
In the case of RRDQ it was not above 0.2; in that of RRCC, 0.619.
With RRYC the figure was 0.63; with RRDC, 0.701; with RRCH, not above 0.2.
In the case of LWSC it was not above 0.2; in that of LRPV, not above 0.2.
As for PQAG, the “one-hybrid fitness for binding parS DNA” value was not above 0.2.
With ETTN the figure was not above 0.2.
Turning to QYKG, the “one-hybrid fitness for binding parS DNA” value is not above 0.2.
Consider CTWT, for which the “one-hybrid fitness for binding parS DNA” value is not above 0.2.
With MGFG the figure was not above 0.2; with GQDP, not above 0.2; with EEAD, not above 0.2.
For the variant RRFT, the “one-hybrid fitness for binding parS DNA” value came to 0.623.
In the case of RRAQ it was not above 0.2; in that of RRFK, not above 0.2; in that of RRAT, 0.562.
With RRFQ, the “one-hybrid fitness for binding parS DNA” value was not above 0.2.
In the case of RRAF it was not above 0.2.
In the case of PVDT it was not above 0.2.
With CRAT the figure was not above 0.2.
As for RDEQ, the “one-hybrid fitness for binding parS DNA” value was not above 0.2.
With RRAM the figure was 0.271.
RRFC: the “one-hybrid fitness for binding parS DNA” value is 0.679.
With RRFR the figure was not above 0.2.
As to RRAC, the “one-hybrid fitness for binding parS DNA” value is 0.597.
With RRFF the figure was not above 0.2; with RRAK, not above 0.2; with STSS, not above 0.2.
With HRSN the figure was not above 0.2; with NLCV, not above 0.2; with TTRK, not above 0.2.
With RAIS the figure was 0.942; with RALH, 0.211.
RAPS: the “one-hybrid fitness for binding parS DNA” value worked out at 0.673.
With RAIN the figure was 0.301.
In the case of RAYS it was 1.03.
In the case of RAPN it was not above 0.2.
Regarding RALS, the “one-hybrid fitness for binding parS DNA” value is 1.03.
With RAYP the figure was not above 0.2.
With RAID the figure was not above 0.2.
In the case of RAYN it was 0.445.
As to RAPP, the “one-hybrid fitness for binding parS DNA” value was not above 0.2.
In the case of RALN it was 0.431.
In the case of MHTT it was not above 0.2.
In the case of SHEG, the “one-hybrid fitness for binding parS DNA” value is not above 0.2.
In the case of FDNL, the “one-hybrid fitness for binding parS DNA” value was not above 0.2.
With CPKA, the “one-hybrid fitness for binding parS DNA” value is not above 0.2.
In the case of QTHW it was not above 0.2; in that of PVVK, not above 0.2.
As to LDQC, the “one-hybrid fitness for binding parS DNA” value is not above 0.2.
In the case of EKET it was not above 0.2.
As for RKYY, the “one-hybrid fitness for binding parS DNA” value was determined as 0.377.
In the case of VKMG it was not above 0.2; in that of GMPS, not above 0.2; in that of RAIT, 0.682.
In the case of RAWS, the “one-hybrid fitness for binding parS DNA” value was determined as 1.05.
RAIP: the “one-hybrid fitness for binding parS DNA” value is not above 0.2.
Take RARN: the “one-hybrid fitness for binding parS DNA” value came to 0.419.
With RAWD the figure was not above 0.2; with RAWP, not above 0.2; with RARS, 0.908.
With RAPT the figure was 0.434; with RARH, not above 0.2; with GPSP, not above 0.2.
In the case of PSKI it was not above 0.2; in that of CYMT, not above 0.2.
Turning to DQPL, the “one-hybrid fitness for binding parS DNA” value is not above 0.2.
Take FLGS: the “one-hybrid fitness for binding parS DNA” value is not above 0.2.
Take RIRN: the “one-hybrid fitness for binding parS DNA” value amounted to 0.395.
With RIYG the figure was 1.03; with RIRG, 0.955; with RIYK, not above 0.2.
Take RIYF: the “one-hybrid fitness for binding parS DNA” value came to 0.265.
In the case of RIRH it was 0.29; in that of PSLL, not above 0.2; in that of FVQI, not above 0.2.
For the variant SSST, the “one-hybrid fitness for binding parS DNA” value is not above 0.2.
With LRVT the figure was not above 0.2; with AKQS, not above 0.2; with WRGT, not above 0.2.
With LTAS the figure was not above 0.2; with HNMS, not above 0.2.
On to RRQS, for which the “one-hybrid fitness for binding parS DNA” value was determined as 0.649.
With RRQM the figure was 0.324.
In the case of RRQD it was not above 0.2.
With RRQN the figure was 0.614; with RRQH, not above 0.2.
For the variant RRQP, the “one-hybrid fitness for binding parS DNA” value was not above 0.2.
In the case of DHPT, the “one-hybrid fitness for binding parS DNA” value is not above 0.2.
As for RGVM, the “one-hybrid fitness for binding parS DNA” value is not above 0.2.
As to LQKG, the “one-hybrid fitness for binding parS DNA” value was not above 0.2.
With QYAK the figure was not above 0.2.
On to TQYT, for which the “one-hybrid fitness for binding parS DNA” value was not above 0.2.
Consider RLFM, for which the “one-hybrid fitness for binding parS DNA” value was determined as 0.369.
In the case of RLFG it was 0.991; in that of RLFK, not above 0.2; in that of RLAG, 1.01.
In the case of RLAD it was not above 0.2; in that of RLAN, 0.442.
As to AIYN, the “one-hybrid fitness for binding parS DNA” value was not above 0.2.
In the case of WEYM it was not above 0.2; in that of NPSH, not above 0.2; in that of VRSD, not above 0.2.
With RAIV the figure was not above 0.2.
With RPEN the figure was not above 0.2; with CYEL, not above 0.2; with HDFT, not above 0.2.
As for NCIT, the “one-hybrid fitness for binding parS DNA” value was not above 0.2.
Consider RYCP, for which the “one-hybrid fitness for binding parS DNA” value was not above 0.2.
In the case of RYID it was not above 0.2; in that of RYCS, 0.958; in that of RYIP, not above 0.2.
In the case of RYQH it was not above 0.2; in that of RYYS, 0.978.
In the case of RYYP it was not above 0.2.
On to RYIS, for which the “one-hybrid fitness for binding parS DNA” value came out at 0.939.
In the case of RYYD it was not above 0.2; in that of RYQS, 0.912; in that of RYCH, 0.223.
With RYQD the figure was not above 0.2; with LVWD, not above 0.2.
In the case of NPHT it was not above 0.2.
As to PSHS, the “one-hybrid fitness for binding parS DNA” value was not above 0.2.
With DITP the figure was not above 0.2; with NQLR, not above 0.2.
In the case of PVNW it was not above 0.2; in that of YEPV, not above 0.2.
With CIDV the figure was not above 0.2; with MSHI, not above 0.2.
Consider RYGD, for which the “one-hybrid fitness for binding parS DNA” value is not above 0.2.
In the case of RYSN it was 0.384; in that of RYRN, 0.375.
Consider RYHS, for which the “one-hybrid fitness for binding parS DNA” value worked out at 0.921.
In the case of RYSS it was 0.911; in that of RYHN, 0.421; in that of RYSH, not above 0.2.
With RYHD the figure was not above 0.2; with RYRS, 0.824.
In the case of RYGS it was 0.901; in that of RYRD, not above 0.2.
Turning to RYGN, the “one-hybrid fitness for binding parS DNA” value is 0.408.
With PQCT the figure was not above 0.2; with AYIG, not above 0.2.

(Values after a collection of fitness landscapes (doi:10.1016/j.celrep.2020.107928).)
